Screening results deposited in PubChem by National Center for Advancing Translational Sciences (NCATS).
FUS suppressor: suppressors of FUS proteinopathy in yeast; S. cerevisiae FUS-expressing, growth rescue, OD600, 24 h; Potency, µM (top dose mostly 76.6 µM), most hits filed as activators; actives 0.24% (n = 390,000); note: nearly all actives have a fitted effect of over 55% in size
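Restored growth of FUS-toxic S. cerevisiae, read as 600 nm absorbance after 24 h at 30C in galactose medium (starting OD 0.005). Controls CP55940 and DMSO.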
Abeta rescue: restores growth of yeast expressing A-beta42 peptide | yeast expressing A-beta42, growth rescue, OD600, 48 h; response scale: 0% DMSO, 100% iron-clioquinol control | Potency, µM (titrated, usually from 46.1 µM), usual class: activators | actives 0.063% (n = 410,000) | AID 1347071; note: nearly all actives have a fitted effect of over 55% in size
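Yeast growth medium received pinned compounds, then yeast cells expressing toxic A-beta were added; plates incubated at 30 C for 48 hr. Growth read as absorbance at 600 nm, normalized to DMSO and equimolar FeCl3 plus clioquinol controls.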
aSyn yeast inh: rescues yeast growth from alpha-synuclein toxicity; actives 0.14% (n = 370,000); AID 652106; Potency, µM (titrated, usually from 46.1 µM), actives largely listed as activators; Yeast expressing alpha-synuclein, growth rescue, BacTiter-Glo, 24 h; note: nearly all actives have a fitted effect of over 65% in size
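Rescue of yeast growth: cells expressing toxic alpha-synuclein, induced in galactose at OD600 0.02, incubated with compound 24 h at 30 C. ATP luminescence quantified growth; inhibitors of toxicity appear as activators.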
TDP-43 yeast inh: inhibitors of TDP-43 toxicity in yeast | actives 1.8% (n = 410,000) | TDP-43 expressing yeast growth rescue, BacTiter-Glo, 24 h | Potency, µM (titrated, usually from 46.1 µM), usual class: activators | AID 652104; note: nearly all actives have a fitted effect of over 50% in size
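Yeast cells expressing TDP-43 under galactose induction are exposed to compounds for 24 hr at 30 deg C. BacTiter-Glo luminescence measures growth, so protective compounds score as activators.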
Large screens that a line does not name were inactive. An excerpt weighted towards active compounds, which were near 2.1% of everything screened. Calls come from the whole dose curve; as a rule, active = well fitted curve in the direction sought with a large enough effect; inconclusive = small, poorly fitted or top-dose-only effect, or another doubt; inactive = no such curve, though single readings can be large; an effect the other way counts as inactive or inconclusive.

Cc1ccnc(Nc2nc(-c3c(C)nc4sccn34)cs2)c1	TDP-43 yeast inh 7.1µM (no result: aSyn yeast inh)
COc1ccc(Cl)cc1NC(=O)COC(=O)Cc1cccs1	TDP-43 yeast inh 10µM
O=c1c2c(-c3ccc(Cl)cc3)csc2nc2n1CCC2	TDP-43 yeast inh 14.1µM (no result: FUS suppressor)
CC(C)Oc1ccc(C2CCC(=O)NC2=O)cc1 (stereo unspecified)	none (no result: FUS suppressor)
O=C(CSc1nnc(Cc2cccs2)n1Cc1ccco1)Nc1cccc(Cl)c1	none
CCCOc1ccc(CNC(=S)Nc2ccccc2)cc1Cl	Abeta rescue 11µM, TDP-43 yeast inh inconclusive
COc1ccccc1-c1nnc(SC/C(O)=C(\C#N)c2nc3ccccc3[nH]2)n1C1CCCCC1	FUS suppressor 28.2µM
Cn1c(O)c(N=NC(=O)c2ccccc2O)c2ccccc21	TDP-43 yeast inh 15.8µM
Cc1noc(NC(=O)c2ccccc2)c1C#N	none
Cc1ccc2c(c1)c1c(n2CC2COC(C)(C)O2)C(=O)CCC1 (stereo unspecified)	TDP-43 yeast inh 12.6µM
COc1ccc(CNc2oc(COc3cccc(C)c3)nc2C#N)cc1	TDP-43 yeast inh 22µM (no result: aSyn yeast inh)
O=S(=O)(Nc1cccc2cccnc12)c1cccs1	aSyn yeast inh 22.4µM (no result: FUS suppressor, Abeta rescue, TDP-43 yeast inh)
Cc1ccccc1-n1nnnc1SCC(=O)NCC1(N2CCOCC2)CCCCC1	none
CCOc1cccc(NC(=O)C2CC(=O)N(C)C(=Nc3ccc(OC)cc3)S2)c1 (stereo unspecified)	none
CN(CC(=O)Nc1cccc(F)c1)C(=O)/C=C/c1cc(Br)ccc1OC(F)F	TDP-43 yeast inh 20µM
S=C(Nc1ccccn1)Nc1ccccc1Cl	TDP-43 yeast inh 16µM
CC(C)Cc1cc(C(=O)Nc2ccccc2)c2ccccc2n1	none
Cc1cc(C)c2oc(-c3cccc(N)c3)nc2c1	TDP-43 yeast inh 11.2µM
CC(Nc1cc(N2CCN(C(=O)C(C)(C)C)CC2)ccc1[N+](=O)[O-])c1ccccc1 (stereo unspecified)	FUS suppressor inconclusive, TDP-43 yeast inh 20µM
Cc1ccc(CNC(=O)[C@H](C)[C@H]2C[C@]2(C)[C@H](NC(=O)OCc2ccccc2)c2ccccc2)o1	none
COc1ccc(-c2nc(NC(=O)CSCCO)sc2C)cc1	none
O=S(=O)(c1ccc(Cl)nc1)N(Cc1ccccc1)Cc1ccccc1	TDP-43 yeast inh inconclusive (no result: FUS suppressor)
COc1ccccc1CC(NC(C)=O)C(=O)NC1CCN(C(=O)Nc2cccc(F)c2)CC1 (stereo unspecified)	none
O=C(c1ccc(Cl)cc1)N1CCN(C(=O)c2ccco2)CC1	none
CCOc1ccc2c(c1)c1nnc(SCC(=O)N3CCCCC3C)nc1n2C (stereo unspecified)	none
O=C(Nc1cc(Br)ccc1O)C1CC(c2c(F)cccc2Cl)=NO1 (stereo unspecified)	none
Cc1ccc(/C=N\NC(=O)COc2ccc(C)cc2[N+](=O)[O-])cc1	none
Cc1ccc(/C(N)=N/OC(=O)c2ccc3ccccc3c2)cc1	TDP-43 yeast inh 1.26µM
NC(=O)C1CCN(c2nc(-c3ccc4c(c3)OCCCO4)cs2)CC1	FUS suppressor 25µM (no result: Abeta rescue, aSyn yeast inh, TDP-43 yeast inh)
Nc1ccccc1SC(CC(=O)c1ccccc1)c1cccc([N+](=O)[O-])c1 (stereo unspecified)	TDP-43 yeast inh 25µM
O=C1CCCN1CCCN=c1c([N+](=O)[O-])nn(-c2ccc(Cl)cc2)n1O	FUS suppressor inconclusive, TDP-43 yeast inh 14µM
COc1ccc(S(=O)(=O)n2nc(-c3ccco3)nc2NCc2ccc(N(C)C)cc2)cc1	FUS suppressor 31.6µM (no result: aSyn yeast inh)
CC(C)Cn1c(CN2CCN(C)C(CCO)C2)nc2ccccc21 (stereo unspecified)	none
Clc1cccc(CNc2ccn3nc(-c4cccs4)cc3n2)c1	Abeta rescue inconclusive, aSyn yeast inh inconclusive, TDP-43 yeast inh 17.8µM
CCCS(=O)(=O)NCCc1cc2c(C)ccc(C)c2[nH]c1=O	TDP-43 yeast inh 4.5µM
C/C(=N\n1c(C)cc(C)c(C#N)c1=O)c1cccs1	none (no result: FUS suppressor)
Cc1ccc(-c2ccc(CN3C(CC(C)C)C(=O)N(Cc4cn(CCC5OCCO5)nn4)CCS3(=O)=O)cc2)cc1 (stereo unspecified)	FUS suppressor inconclusive, TDP-43 yeast inh 35µM
CC(C)(C)C(=O)Cn1c(=O)n(-c2ccc(Cl)cc2)c(=O)c2c3c(sc21)CCCC3	none (no result: aSyn yeast inh)
